# Source: PubChem BioAssay AID651793 (National Center for Advancing Translational Sciences (NCATS), 2012)
# Records with an inconclusive call do not appear. A call without a number means that no potency is given here. Active and inactive are the calls of the source. The call rests on the fitted dose curve; in most records, active means well fitted inhibition curve with a large enough effect; inconclusive means small, poorly fitted or top-dose-only effect; inactive means flat fitted curve, though single readings scatter.
# Assay: InCell qHTS Assay for Inhibitors of the mTORC1 Signaling Pathway in WT MEF Cells: Hit Validation
# Settings: WT MEF phospho-rpS6 immunofluorescence, Acumen, 24 h; series mostly up to 38.3 µM
# Excerpt: The mammalian target of rapamycin (mTOR) is an intracellular serine/threonine kinase Aberrant regulation of mTOR signaling plays a causative role in a number of human diseases, including cancer, benign tumors such as lymphangioleiomyomatosis (LAM) and Tuberous Sclerosis Complex (TSC), and metabolic diseases such as diabetes and obesity. This project aims to identify inhibitors of ribosomal protein S6 (rpS6) phosphorylation. The phosphorylation of rpS6 is a key event downstream of mTOR activation. The assay uses a phospho-specific antibody of phospho-rpS6 to detect inhibitors of mTOR activation. […]
# For quantitative high throughput analysis of mTORC1 signaling, we developed a cell-based assay for immuno-fluorescence based detection of rpS6 phosphorylation on the Acumen Explorer that will be used a platform for the primary small molecule screen. […] The fluorescence emission from the Alexa-488 conjugated rpS6 phospho-235/236 antibody staining is selected using a […] band pass filter. Fluorescence emission from the PI stain is selected using a 575-640 nm band pass filter. The normalized phospho-S6 staining is calculated as the ratio of the integrated Alexa 488 intensity divided by the integrated PI intensity for the single concentration rapamycin control (7.5 nM) and DMSO columns. […]
row,Structure (SMILES),Potency
1,Cn1cc(C2=C(c3cn(C4CCN(Cc5ccccn5)CC4)c4ccccc34)C(=O)NC2=O)c2ccccc21,inactive
2,CCOc1ccc(NC(=O)c2cc3c(C)nn(-c4ccccc4)c3s2)cc1,17.9 µM (active)
